# Laboratory results published in the supplement of paper PMC6555819.
# Key:
# Test in all cases: PBM binding z-score (relative to random genomic background probes); higher = stronger binding; sequences stand for … in GC…GCGATTGACAGCGTAGAATGAAGG
# [1] = tested on: FXR:RXRa (NR concentration 270 nM, RXRa partner concentration 90 nM)
# Outline: (§1)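 Antibodies against each partner of ligand-free nuclear receptor dimers (one per run) detected binding on custom Agilent 4×180K protein-binding microarrays after 1 h incubation. The double-stranded probes had 34-nt variable regions carrying direct-repeat seeds, single-nucleotide variants, half-site ablations and random human genomic background sequences. Binding z-scores, from regression-normalized fluorescence, use the random background probes as reference.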
# [2] = tested on: LXRa:RXRa (NR concentration 270 nM, RXRa partner concentration 90 nM)
# Outline: as §1
# [3] = tested on: LXRa homodimer (NR concentration 270 nM)
# Outline: as §1
# [4] = tested on: LXRb:RXRa (NR concentration 270 nM, RXRa partner concentration 90 nM)
# Outline: as §1
# [5] = tested on: LXRb homodimer (NR concentration 270 nM)
# Outline: as §1
# [6] = tested on: PPARa:RXRa (NR concentration 270 nM, RXRa partner concentration 90 nM)
# Outline: as §1
# [7] = tested on: PPARg:RXRa (NR concentration 180 nM, RXRa partner concentration 90 nM)
# Outline: as §1
# [8] = tested on: PPARg:RXRa 270nM:90nM, anti-RXR (NR concentration 270 nM, RXRa partner concentration 90 nM)
# Outline: as §1
# [9] = tested on: PPARg:RXRa 30nM:10nM, anti-RXR (NR concentration 30 nM, RXRa partner concentration 10 nM)
# Outline: as §1
# [10] = tested on: PPARg:RXRa 90nM:30nM, anti-RXR (NR concentration 90 nM, RXRa partner concentration 30 nM)
# Outline: as §1
# [11] = tested on: PPARg:RXRa DBDmut IVT, anti-RXR (DBD mutation: RXRa K156A/R161A, NR concentration 270 nM, RXRa partner concentration 90 nM)
# Outline: as §1
# [12] = tested on: PPARg:RXRa IVT, anti-PPARg (NR concentration 270 nM, RXRa partner concentration 90 nM)
# Outline: as §1
# [13] = tested on: PPARg DBDmut:RXRa IVT, anti-PPARg (DBD mutation: PPARg1 K132A/R137A, NR concentration 270 nM, RXRa partner concentration 90 nM)
# Outline: as §1
# [14] = tested on: PPARg DBDmut IVT, anti-PPARg (DBD mutation: PPARg1 K132A/R137A, NR concentration 270 nM)
# Outline: as §1
# [15] = tested on: PPARg homodimer (NR concentration 180 nM)
# Outline: as §1
# [16] = tested on: PXR:RXRa (NR concentration 270 nM, RXRa partner concentration 90 nM)
# Outline: as §1
# [17] = tested on: PXR homodimer (NR concentration 270 nM)
# Outline: as §1
# [18] = tested on: RARa:RXR (NR concentration 270 nM, RXRa partner concentration 90 nM)
# Outline: as §1
# [19] = tested on: RARa homodimer (NR concentration 270 nM)
# Outline: as §1
# [20] = tested on: RARb:RXRa (NR concentration 270 nM, RXRa partner concentration 90 nM)
# Outline: as §1
Sequence,PBM binding z-score [1],PBM binding z-score [2],PBM binding z-score [3],PBM binding z-score [4],PBM binding z-score [5],PBM binding z-score [6],PBM binding z-score [7],PBM binding z-score [8],PBM binding z-score [9],PBM binding z-score [10],PBM binding z-score [11],PBM binding z-score [12],PBM binding z-score [13],PBM binding z-score [14],PBM binding z-score [15],PBM binding z-score [16],PBM binding z-score [17],PBM binding z-score [18],PBM binding z-score [19],PBM binding z-score [20]
CGTCCAACGTCAATGCTAGGTCAGTGAAAGCATT,-0.119,0.271,0.545,0.323,-0.372,0.371,-0.0757,-0.424,-0.443,-0.334,0.0923,0.146,-0.91,-0.198,-0.138,0.124,-0.688,0.602,-0.434,1.33
GCTAGCAGGCCATTTGGGACACTCAATGACGGGC,-0.491,-0.668,-0.545,-1.16,-1.04,-0.523,0.681,-0.463,-0.719,-0.835,0.822,0.411,-0.432,-0.76,-1.04,-0.714,-0.736,-0.559,-0.547,-0.00778
TTACCAAGGTGAGCTGAGGTCGTTGAACCAACTC,1.78,1.48,-0.292,0.787,-0.885,1.88,0.111,0.783,-0.445,0.391,0.903,1.83,-0.507,-1.13,-0.0477,5.01,0.275,2.19,-0.877,1.79
ACTAGCAGGCCAAGTTTCGGTCACTCAAACAAAG,-0.253,-0.249,0.38,-0.133,-0.471,-0.0764,-0.26,-0.531,-0.703,-0.73,0.73,0.753,-0.762,-0.738,-0.0877,-0.355,-0.0865,0.0207,-0.205,1.56
CCTTACGGGTCAAGGTCATAGCACGGGTGGTACG,6.75,5.29,1.9,4.12,0.624,5.78,6.03,5.86,2.53,4.68,1.92,4.64,0.493,-0.425,2.88,5.05,1.3,5.28,0.441,5
CCTACTGGGCTAAAAAGGTCATTGATGCCGATAA,3.31,3.96,3.16,3.89,0.0245,4.67,2.38,3.6,1.21,2.6,2.24,2.86,-0.829,-0.574,2.32,4.35,1.23,4.77,0.346,3.82
TAGCCTCGGTCAGATCGGGCCAGTATACGCTATA,-0.00556,-0.383,-0.622,-0.821,-0.951,-0.586,0.128,-0.706,-0.684,-1.07,-1.11,-0.335,-0.636,-1.63,-1.18,-0.533,-1.31,-0.301,-1.52,1.78
